Several values for one entry are separate records, joined by “and”; a condition that tells them apart may be missing. Equal entries are not always repeated. About 2,000 (36%) of roughly 5,500 compounds were called active. About 18% were inconclusive and are not listed. Rule as the data show it: active = normalized growth mostly below about 0.91 (no sharp cut-off); inconclusive = no clear call, values can overlap the other calls; inactive = mostly above about 0.92. The list shows a part of the results.
Assay: chemical genetic growth profiling, strain panel (AID 1159580);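 also: tested at 20 µM; growth read once vehicle control cultures reached saturation at 30 °C; 1 = growth at the plate median or of vehicle wells; lower values mean less growth of the strain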
Conditions: S. cerevisiae deletion strains, growth OD
[1] = locus YAR019C, strain CDC15, hits give low values
[2] = locus YBL105C, strain PKC1, hits give low values
[3] = locus YBR135W, strain CKS1, hits give low values
[4] = locus YBR136W, strain MEC1, hits give low values
[5] = locus YBR160W, strain CDC28, hits give low values
[6] = locus YDL017W, strain CDC7, hits give low values
[7] = locus YDL028C, strain MPS1, hits give low values
[8] = locus YDL101C, strain DUN1, hits give low values
[9] = locus YDL108W, strain KIN28, hits give low values
[10] = locus YDL132W, strain cdc53, hits give low values
[11] = locus YDL214C, strain PRR2, hits give low values
[12] = locus YDR052C, strain DBF4, hits give low values
[13] = locus YDR054C, strain cdc34, hits give low values
[14] = locus YDR226W, strain ADK1, hits give low values
[15] = locus YDR477W, strain SNF1, hits give low values
[16] = locus YER123W, strain YCK3, hits give low values
[17] = locus YER133W, strain GLC7, hits give low values
[18] = locus YFL009W, strain cdc4, hits give low values
[19] = locus YFL029C, strain CAK1, hits give low values
[20] = locus YFR003C, strain YPI1, hits give low values
[21] = locus YFR019W, strain FAB1, hits give low values
[22] = locus YFR028C, strain CDC14, hits give low values
[23] = locus YGR040W, strain KSS1, hits give low values
[24] = locus YGR052W, strain FMP48, hits give low values
[25] = locus YGR092W, strain DBF2, hits give low values
[26] = locus YHR030C, strain SLT2, hits give low values
[27] = locus YHR079C, strain IRE1, hits give low values
[28] = locus YHR082C, strain KSP1, hits give low values
[29] = locus YHR205W, strain SCH9, hits give low values
[30] = locus YIL147C, strain SLN1, hits give low values
[31] = locus YJL095W, strain BCK1, hits give low values
[32] = locus YJL128C, strain PBS2, hits give low values
[33] = locus YJL157C, strain FAR1, hits give low values
[34] = locus YJR016C, strain ILV3, hits give low values
[35] = locus YJR066W, strain TOR1 (second series), hits give low values
[36] = locus YJR066W, strain TOR1, hits give low values
[37] = locus YKL048C, strain ELM1, hits give low values
[38] = locus YKL067W, strain YNK1, hits give low values
[39] = locus YKL101W, strain HSL1, hits give low values
[40] = locus YKL193C, strain SDS22, hits give low values
[41] = locus YKL203C, strain TOR2, hits give low values
[42] = locus YLR113W, strain HOG1, hits give low values
[43] = locus YLR133W, strain CKI1, hits give low values
[44] = locus YLR403W, strain SFP1, hits give low values
[45] = locus YML070W, strain DAK1, hits give low values
[46] = locus YMR001C, strain CDC5, hits give low values
[47] = locus YMR205C, strain PFK2 (second series), hits give low values
[48] = locus YMR277W, strain FCP1, hits give low values
[49] = locus YNL006W, strain LST8, hits give low values
[50] = locus YNL020C, strain ARK1, hits give low values
[51] = locus YNL161W, strain CBK1, hits give low values
[52] = locus YNL183C, strain NPR1, hits give low values
[53] = locus YNL207W, strain RIO2, hits give low values
[54] = locus YNL222W, strain SSU72, hits give low values
[55] = locus YNL307C, strain MCK1 (second series), hits give low values
[56] = locus YOL078W, strain AVO1, hits give low values
[57] = locus YOL136C, strain PFK27, hits give low values
[58] = locus YOR061W, strain CKA2, hits give low values
[59] = locus YOR119C, strain RIO1, hits give low values
[60] = locus YOR231W, strain MKK1, hits give low values
[61] = locus YOR329C, strain SCD5, hits give low values
[62] = locus YPL031C, strain PHO85, hits give low values
[63] = locus YPL153C, strain RAD53, hits give low values
[64] = locus YPL204W, strain HRR25, hits give low values
[65] = locus YPL209C, strain IPL1, hits give low values
[66] = locus YPL256C, strain CLN2, hits give low values
[67] = locus YPR025C, strain CCL1, hits give low values
[68] = locus YPR106W, strain ISR1, hits give low values
[69] = locus YPR111W, strain DBF20, hits give low values
[70] = strain NNK1, hits give low values
[71] = strain TSCII, hits give low values

Measured: normalized growth

Fc1cccc(Cl)c1CSc1nncn1-c1ccc(OCc2ccccc2)cc1
inactive: locus YAL013W, strain DEP1, hits give low values 0.976 | [1] 0.991 | [2] 1.01 | [3] 1 | [4] 1 | [5] 1.01 | locus YBR229C, strain ROT2, hits give low values 0.991 | locus YCL061C, strain MRC1, hits give low values 0.968 | [6] 1.01 | [7] 1 | [8] 0.997 and 0.986 | [9] 1 | [10] 0.994 | [11] 0.97 | [12] 0.996 | [13] 1.01 | locus YDR150W, strain NUM1, hits give low values 0.909 | [14] 0.999 | [15] 0.983 | locus YEL061C, strain CIN8, hits give low values 0.956 | [16] 0.958 | [17] 0.974 | [18] 1.01 | [19] 1 | [20] 1.01 | [21] 0.955 | [22] 0.997 | [23] 0.979 | [24] 1.05 | locus YGR078C, strain PAC10, hits give low values 0.984 | [25] 0.988 | [26] 0.811 and 1.12 | [27] 1.03 | [28] 1.24 | locus YHR087W, strain rtc3, hits give low values 0.983 | [29] 0.955 | [30] 1 | [31] 1.04 | [32] 1.01 | [33] 0.969 | [34] 0.997 | locus YJR043C, strain POL32, hits give low values 0.98 | [35] 0.967 | [36] 1.23 | locus YJR075W, strain HOC1, hits give low values 0.988 | [37] 0.977 | [38] 0.999 | [39] 0.989 | locus YKL190W, strain CNB1, hits give low values 0.985 | [40] 0.996 | [41] 1.06 | locus YLR039C, strain RIC1, hits give low values 0.792 | locus YLR058C, strain SHM2 (second series), hits give low values 0.991 | locus YLR085C, strain ARP6, hits give low values 0.831 | [42] 1.01 | [43] 0.949 | locus YLR262C, strain YPT6, hits give low values 0.838 | [44] 0.965 | [45] 0.958 | locus YML094W, strain GIM5, hits give low values 0.948 | [46] 1 | [47] 0.965 | locus YMR219W, strain ESC1, hits give low values 0.985 | locus YMR263W, strain SAP30, hits give low values 0.963 | [48] 0.988 | [49] 0.994 | [50] 0.963 | locus YNL153C, strain GIM3, hits give low values 0.977 | [51] 0.973 | [52] 0.98 | [53] 1 | [54] 0.995 | locus YNL298W, strain CLA4 (second series), hits give low values 0.929 | [55] 0.963 | locus YNL322C, strain KRE1, hits give low values 0.988 | locus YNR030W, strain Alg12, hits give low values 0.964 | [56] 0.977 | [57] 0.952 | [58] 0.982 | [59] 1.04 | [60] 1.05 | [61] 1 | [62] 0.986 | locus YPL055C, strain LGE1, hits give low values 0.847 | [63] 0.992 | [64] 0.973 | [65] 0.994 | locus YPL241C, strain CIN2, hits give low values 0.949 | [66] 0.983 | [67] 1.01 | [68] 0.987 | [69] 0.986 | locus YPR135W, strain CTF4, hits give low values 0.832 | [70] 0.984 | [71] 0.986

Cn1c(CSCCOc2ccccc2)nnc1SCc1ccc(Cl)cc1Cl
active: [26] 0.829
inactive: [1] 0.985 | [2] 0.982 | [3] 0.98 | [4] 0.98 | [5] 0.98 | [6] 0.986 | [7] 0.992 | [8] 0.995 | [9] 0.986 | [10] 0.968 | [11] 0.984 | [12] 0.982 | [13] 0.985 | [14] 0.971 | [15] 1.02 | [16] 0.98 | [17] 1 | [18] 0.983 | [19] 0.99 | [20] 0.987 | [21] 0.946 | [22] 0.989 | [23] 1.01 | [24] 1.12 | [25] 0.984 | [27] 0.97 | [28] 1.02 | [29] 0.969 | [30] 0.985 | [31] 0.911 | [32] 0.905 | [33] 1.01 | [34] 0.982 | [35] 0.977 | [36] 0.995 | [37] 0.963 | [38] 0.994 | [39] 0.981 | [40] 0.998 | [41] 1.07 | [42] 1 | [43] 0.982 | [44] 1.01 | [45] 1 | [46] 0.988 | [47] 0.994 | [48] 0.989 | [49] 0.99 | [50] 0.974 | [51] 0.98 | [52] 0.996 | [53] 1 | [54] 0.984 | [55] 0.96 | [56] 0.994 | [57] 0.988 | [58] 1 | [59] 1.14 | [60] 0.992 | [61] 0.986 | [62] 1.03 | [63] 1.03 | [64] 1.04 | [65] 0.99 | [66] 0.979 | [67] 0.986 | [68] 0.982 | [69] 0.969 | [70] 0.983 | [71] 0.988

Source: PubChem BioAssay AID1159580 (chemical genetic matrix, 2015)
